According to PubChem BioAssay (NCI):
About 83,000 compounds went through this panel and 20% of them were active in at least one assay; those are over-represented in the sample as a whole.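 In brief: 96-well plates, 48 h treatment, single concentration, percent growth endpoint.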 A number with no mark means an inactive call. Calls of active or inactive are those of the source. Rule for the calls: active = growth percent below 10; inactive = the rest.

Legend:
Experiment in all cases: NCI-60 one-dose screen, 48 h (100 = growth as untreated, 0 = no growth, -100 = all killed)
[1] = system: SR leukemia; conditions: 10 µM
[2] = system: RPMI-8226 leukemia; conditions: 10 µM
[3] = system: OVCAR-8 ovarian; conditions: 10 µM
[4] = system: OVCAR-5 ovarian; conditions: 10 µM
[5] = system: OVCAR-4 ovarian; conditions: 10 µM
[6] = system: SK-OV-3 ovarian; conditions: 10 µM
[7] = system: IGROV1 ovarian; conditions: 10 µM
[8] = system: OVCAR-3 ovarian; conditions: 10 µM
[9] = system: HS 578T breast; conditions: 10 µM
[10] = system: NCI/ADR-RES ovarian; conditions: 10 µM
[11] = system: T-47D breast; conditions: 10 µM
[12] = system: BT-549 breast; conditions: 10 µM
[13] = system: MDA-MB-435 melanoma; conditions: 10 µM
[14] = system: SW-620 colon; conditions: 10 µM
[15] = system: MCF7 breast; conditions: 10 µM unless noted
[16] = system: HCT-116 colon; conditions: 10 µM
[17] = system: HCC-2998 colon; conditions: 10 µM
[18] = system: KM12 colon; conditions: 10 µM

Compound	growth [1]	growth [2]	growth [3]	growth [4]	growth [5]	growth [6]	growth [7]	growth [8]	growth [9]	growth [10]	growth [11]	growth [12]	growth [13]	growth [14]	growth [15]	growth [16]	growth [17]	growth [18]
CCC/C=C(/C(C)=O)C(=O)OCC	160%	104%	91.8%	92.7%	89.8%	117%	126%	119%	114%	107%	107%	112%	108%	106%	114%	109%	7.66% (active)	102%
NNc1ccccc1C(=O)O	112%	112%	110%	88.9%	111%	115%	118%	119%	108%	107%	107%	103%	116%	101%	104%	112%		
COc1cc([C@@H]2c3cc4c(cc3[C@H](O)[C@H]3COC(=O)[C@H]23)OCO4)cc(OC)c1OC	-1.68% (active)	29.7%	12.9%	40%	26.9%	24.4%	31.6%	-42.8% (active)	26.9%	4.7% (active)	65.5%	7.33% (active)	-30.3% (active)	24.5%	5.76% (active)	2.8% (active)	-4.87% (active)	-4.78% (active)
COc1cc2nn(-c3ccccc3N)nc2cc1OC	111%	100%	97.1%	99.6%	97.7%	102%	89%	112%	92.6%	97.9%	93.6%	81.3%	96.8%	105%	90.7%	103%	95.8%	103%
CCOC(=O)c1ccc(NC(=S)P(=O)(c2ccccc2)c2ccccc2)cc1	69.3%	64.4%	107%	105%	99.6%	107%	110%	92.2%	96.4%	101%	109%	101%	91.1%	102%	100%	91.7%	108%	96.2%
NC(=O)c1ccc(N=C(N)N=C(N)N)cc1	97.4%	107%	98.8%	97.8%	98.2%	100%	102%	105%	99.6%	105%	95.7%	108%	85%	104%	92.7%	105%	97.7%	99.3%
CC12CC3CC1C(C(=O)O2)C3C(=O)O (centres undefined)	93.1%	108%	104%	97.8%	111%	95.6%	114%	101%	108%	97.5%	108%	122%	109%	102%	108%	118%	95.8%	101%
Cc1cccc(CO)c1	109%	114%	101%	107%	103%	107%	115%	98.9%	101%	106%	98.8%	106%	108%	103%	96.6%	104%	112%	97%
Cc1cc(C(O)(c2ccc(Nc3ccccc3)cc2)c2ccc(Nc3ccc(S(=O)(=O)O)cc3)cc2)ccc1N (centres undefined)	7.14% (active)	-28.8% (active)	6.11% (active)	-65.8% (active)	-5.82% (active)	31.3%	5.51% (active)	-29.1% (active)	1.91% (active)	18.8%	-5.86% (active)	22.6%	-67.4% (active)	-32.6% (active)	-3.23% (active)	6.56% (active)	-20.5% (active)	4.39% (active)
CC(C)=CC(=O)OC(=O)C=C(C)C	94.7%	109%	99.7%	104%	119%	96.8%	106%	101%	120%	117%	105%	105%	107%	110%	94.7%	109%	117%	102%
OCC(O)C(O)C(O)C(O)/C=N/O (centres undefined)	102%	94.9%	97.6%	109%	104%	87.2%	107%	113%	103%	103%	87.4%	91.5%	108%	99.6%	96.3%	91.3%	102%	101%
CNc1nc(NC)c2cn[nH]c2n1	96.7%	99.2%	111%	106%	108%	97.2%	109%	114%	101%	108%	101%	103%	111%	106%	97.3%	99.4%	100%	105%
C#CCSc1nnnn1-c1ccc(Br)c(C)c1	74.4%	62.1%	82.5%	90%	80.8%	105%	-28.7% (active)	106%	78.2%	84.6%	87.6%	103%	95.8%	99.9%	82.4%	88%	121%	102%
Cc1cc(Cc2cc(C)c(N)cc2N)c(N)cc1N	55.2%	92.8%	89.7%	116%	111%	82.2%	87.5%	94.9%	93.8%	95.8%	83.5%	98.3%	106%	90.8%	88.6%	94.8%	108%	99.5%
O=[N+]([O-])c1ccc(N=Nc2ccccc2)cc1	97.9%	98%	104%	97.7%	107%	113%	89.8%	107%	119%	94.8%	87.4%	87.2%	110%	115%	109%	97.1%	104%	96.2%
C=CCNC(=O)c1ccc(OC)cc1	110%	92.4%	107%	103%	134%	116%	96.2%	121%	221%	101%	103%	106%	109%	126%	95.2%	105%	93.3%	122%
Cc1nc2c(ccc3ccccc32)s1	91.3%	100%	94.1%	102%	108%	107%	109%	121%	106%	108%	102%	109%	115%	107%	99.2%	103%	75.1%	117%
C/C(=N\O)C1(O)CCCCC1	94.3%	100%	94.1%	103%	110%	98.1%	97.9%	94.7%	62.5%	110%	72.7%	102%	108%	101%	50.7%	101%	109%	94.6%
CC(C)CCOC(=O)c1ccccc1	107%	118%	99.4%	105%	107%	104%	102%	107%	105%	107%	99.5%	102%	106%	108%	99.7%	103%	110%	106%

Compound	growth [1]	growth [2]	growth [3]	growth [4]	growth [5]	growth [6]	growth [7]	growth [8]	growth [9]	growth [10]	growth [11]	growth [12]	growth [13]	growth [14]	growth [15]	growth [16]	growth [17]	growth [18]
c1ccc(CN2COc3c(ccc4c3OCN(Cc3ccccc3)C4)C2)cc1	5.08% (active)	21.9%	23%	41.8%	26.3%	10.1%	32.1%	24.6%	53.6%	16.6%	13.1%	12.6%	22.1%	29.8%	28.5%	22%	-14.5% (active)	25.3%
CCN(CC)CCCC(C)Nc1ccnc(/C=C/c2ccc(Cl)cc2)c1 (centres undefined)	-19% (active)	-26.3% (active)	14.8%	47.1%	15.4%	72.8%	41.2%	26.5%	47.1%	56.1%	-4.4% (active)	29.1%	-53.4% (active)	-53.2% (active)	-26.6% (active)	-10.5% (active)	-23.6% (active)	25.3%
CCCCCCCCCCC(C)Br (centres undefined)	93.8%	101%	108%	104%	109%	98.3%	106%	108%	116%	105%	99.2%	105%	99.6%	106%	98.4%	100%	91%	107%
O=C(O)c1cc([N+](=O)[O-])ccc1Cl	88.4%	88.8%	96.1%	104%	107%	106%	117%	115%	119%	103%	99.6%	97.1%	107%	98.5%	88%	102%	97%	95%
CN(C)c1ccc2nc3ccc(=N)cc-3sc2c1	12%	6.67% (active)	3.37% (active)	80.1%	-8.03% (active)	95.9%	49.4%	6.65% (active)	99.6%	3.53% (active)	19.1%	51.6%	-59.8% (active)	23.5%	23.9%	16.7%	67.4%	38%
NC(=S)N/N=C/c1ccc(N)cc1	98.6%	98.8%	102%	108%	108%	100%	103%	103%	106%	102%	93.9%	96.3%	105%	104%	94.8%	94.1%	104%	103%
C=CC(O)CCC (centres undefined)	92.4%	103%	101%	103%	95.6%	108%	121%	113%	110%	103%	113%	112%	90.4%	101%	95.3%	112%	113%	109%
O=C(Cc1ccccc1)Cc1ccccc1	104%	103%	89.6%	95.8%	97.2%	99.8%	104%	106%	106%	110%	102%	107%	105%	101%	106%	98.1%	114%	103%
CC(=O)c1ccc(N=C(C#N)C2=C(O)c3ccccc3C2=O)cc1	91.1%	117%	103%	119%	108%	95%	115%	112%	107%	105%	93.4%	98.3%	110%	114%	83.1%	106%	98.1%	107%
CCCCOC(=O)c1ccc(C(C)C)cc1	102%	110%	106%	102%	102%	90.4%	100%	106%	108%	97.3%	88.7%	92.1%	103%	111%	94.9%	85.4%	107%	104%
Cc1ccc(N)cc1[N+](=O)[O-]	115%	116%	103%	116%	83.3%	112%	110%	115%	113%	102%	107%	97.9%	119%	100%	76.4%	101%	92.5%	105%
O=C1C=C(Nc2ccc([N+](=O)[O-])cc2)c2ccccc2C1=O	23.9%	18%	35.1%	86.9%	45.3%	62.3%	60.8%	7.94% (active)	47.5%	32.5%	20%	-1.53% (active)	-88.2% (active)	40.4%	26.5%	18%	72.4%	32.4%
CC(=O)OCCC(C)CCC=C(C)C (centres undefined)	108%	95%	102%	102%	107%	111%	112%	121%	104%	107%	98.8%	102%	102%	95.4%	101%	100%	102%	102%
CN(C)c1ccc(CNC(C(=O)c2ccccc2)c2ccccc2)cc1 (centres undefined)	90.8%	94.4%	95.9%	110%	99.1%	103%	98.2%	114%	46.1%	101%	98.9%	98%	107%	101%	107%	50.8%	106%	98.6%
CCOc1ccc(/C=C/C(=O)c2ccccc2)cc1	40.6%	9.27% (active)	95.6%	106%	102%	103%	74.8%	93.7%	120%	105%	88.8%	102%	89.2%	96.4%	70.5%	83.7%	92.5%	80.2%
S=C1CCCCCN1	102%	98.3%	104%	103%	111%	119%	110%	115%	105%	104%	100%	103%	104%	107%	99.4%	102%	112%	105%
COCCCC/C(=N\OCCN)c1ccc(C(F)(F)F)cc1	85.8%	100%	102%	92.5%	110%	105%	105%	105%	97.6%	102%	86.4%	107%	99.4%	97.1%	108%	101%	116%	107%
CC(=O)c1ccc(C)c(N)c1	106%	101%	96.4%	102%	111%	98.6%	95.8%	108%	96.9%	91.2%	99.8%	94.7%	114%	101%	97.1%	94.2%	108%	97%
